Measured values taken from ChEMBL document CHEMBL3988442, “University of Dundee, Small-Polar-MMV Screening Library” (2021).
For some of these results: Measured potencies and affinities stand elsewhere.

Columns and labels:
Design in all cases: scale not given: direction of the effect not stated beside the values
[1] = target: Protein translocase subunit SecA (Escherichia coli (strain K12)) (UniProt P10408); test: Assay to Identify E. coli SecA ATPase Inhibitors; format: functional; settings: 30 µM
Sequence of Protein translocase subunit SecA (Escherichia coli (strain K12)) (P10408 whole entry): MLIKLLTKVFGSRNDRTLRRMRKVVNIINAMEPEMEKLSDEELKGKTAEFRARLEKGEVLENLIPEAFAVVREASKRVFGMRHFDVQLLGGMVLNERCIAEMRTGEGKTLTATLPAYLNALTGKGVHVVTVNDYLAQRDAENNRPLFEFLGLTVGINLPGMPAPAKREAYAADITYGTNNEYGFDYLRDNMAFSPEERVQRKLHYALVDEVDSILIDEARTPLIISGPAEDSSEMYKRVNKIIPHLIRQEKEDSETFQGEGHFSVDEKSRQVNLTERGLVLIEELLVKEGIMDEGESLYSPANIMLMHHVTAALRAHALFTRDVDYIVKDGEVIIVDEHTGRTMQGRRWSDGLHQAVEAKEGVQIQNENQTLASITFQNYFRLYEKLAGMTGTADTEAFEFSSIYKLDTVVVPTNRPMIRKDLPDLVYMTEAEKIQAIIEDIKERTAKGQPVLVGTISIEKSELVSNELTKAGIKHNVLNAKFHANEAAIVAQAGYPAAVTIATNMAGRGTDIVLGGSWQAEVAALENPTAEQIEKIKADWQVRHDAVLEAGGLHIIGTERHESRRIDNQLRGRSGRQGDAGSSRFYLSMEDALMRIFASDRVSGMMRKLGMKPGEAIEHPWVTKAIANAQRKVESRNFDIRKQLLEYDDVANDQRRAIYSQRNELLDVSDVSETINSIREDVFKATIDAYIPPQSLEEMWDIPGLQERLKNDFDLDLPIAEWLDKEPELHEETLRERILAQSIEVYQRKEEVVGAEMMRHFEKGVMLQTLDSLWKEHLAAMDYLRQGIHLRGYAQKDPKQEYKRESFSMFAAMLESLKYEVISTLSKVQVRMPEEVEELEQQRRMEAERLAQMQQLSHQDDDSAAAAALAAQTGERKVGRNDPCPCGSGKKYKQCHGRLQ

[2] = target: T1, Ubiquitin-activating enzyme e1, putative (Leishmania donovani (strain BPK282A1)) (UniProt E9BSI1); test: Leishmania donovani Ubiquitin Activating Enzyme (LdE1); format: functional; settings: 30 µM
T1 sequence (whole entry): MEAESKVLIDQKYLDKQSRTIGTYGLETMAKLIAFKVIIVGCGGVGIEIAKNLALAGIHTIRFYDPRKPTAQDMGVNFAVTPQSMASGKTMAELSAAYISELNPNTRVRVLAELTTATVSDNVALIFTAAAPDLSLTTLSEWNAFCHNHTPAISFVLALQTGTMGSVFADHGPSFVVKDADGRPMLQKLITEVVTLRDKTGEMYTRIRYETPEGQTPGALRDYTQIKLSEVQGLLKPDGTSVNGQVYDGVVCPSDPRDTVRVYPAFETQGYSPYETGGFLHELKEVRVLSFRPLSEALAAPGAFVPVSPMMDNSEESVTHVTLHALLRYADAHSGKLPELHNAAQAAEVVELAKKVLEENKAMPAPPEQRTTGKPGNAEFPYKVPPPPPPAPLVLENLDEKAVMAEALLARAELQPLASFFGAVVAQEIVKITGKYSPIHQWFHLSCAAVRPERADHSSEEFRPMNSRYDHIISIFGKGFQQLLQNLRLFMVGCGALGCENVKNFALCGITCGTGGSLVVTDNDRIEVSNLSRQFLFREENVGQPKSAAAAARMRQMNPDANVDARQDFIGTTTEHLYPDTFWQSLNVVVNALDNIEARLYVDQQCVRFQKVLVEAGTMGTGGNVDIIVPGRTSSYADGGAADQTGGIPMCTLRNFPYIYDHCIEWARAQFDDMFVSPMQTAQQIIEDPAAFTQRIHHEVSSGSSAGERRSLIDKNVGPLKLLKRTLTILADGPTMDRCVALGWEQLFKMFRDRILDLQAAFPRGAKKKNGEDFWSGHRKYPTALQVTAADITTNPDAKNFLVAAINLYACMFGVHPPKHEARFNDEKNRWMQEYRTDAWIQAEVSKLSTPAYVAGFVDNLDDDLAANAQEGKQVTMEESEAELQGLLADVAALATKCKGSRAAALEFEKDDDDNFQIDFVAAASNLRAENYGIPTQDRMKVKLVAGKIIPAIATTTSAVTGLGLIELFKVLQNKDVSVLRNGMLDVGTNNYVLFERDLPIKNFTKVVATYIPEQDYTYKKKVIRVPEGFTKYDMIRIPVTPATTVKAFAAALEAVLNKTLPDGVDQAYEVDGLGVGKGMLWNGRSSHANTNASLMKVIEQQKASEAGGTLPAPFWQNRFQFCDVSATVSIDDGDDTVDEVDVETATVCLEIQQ

[3] = target: AMP-activated protein kinase, AMPK (Homo sapiens) (UniProt P54646+O43741+P54619+Q9UGJ0+Q9Y478+Q13131+Q9UGI9); test: AMP-dependent Kinase enzyme assay. An in vitro enzyme assay that detects ADP turnover that is directly proportional to AMPK activity. This uses naive AMPK that is activated during the assay with MK-8722; format: functional; settings: 30 µM
[4] = target: Sialic acid-binding Ig-like lectin 9 (Homo sapiens) (UniProt Q9Y336); test: Hs-Siglec9 ALPHAscreen SOP 20170721; settings: 10 µM
Sequence of Sialic acid-binding Ig-like lectin 9 (Homo sapiens) (Q9Y336 whole entry): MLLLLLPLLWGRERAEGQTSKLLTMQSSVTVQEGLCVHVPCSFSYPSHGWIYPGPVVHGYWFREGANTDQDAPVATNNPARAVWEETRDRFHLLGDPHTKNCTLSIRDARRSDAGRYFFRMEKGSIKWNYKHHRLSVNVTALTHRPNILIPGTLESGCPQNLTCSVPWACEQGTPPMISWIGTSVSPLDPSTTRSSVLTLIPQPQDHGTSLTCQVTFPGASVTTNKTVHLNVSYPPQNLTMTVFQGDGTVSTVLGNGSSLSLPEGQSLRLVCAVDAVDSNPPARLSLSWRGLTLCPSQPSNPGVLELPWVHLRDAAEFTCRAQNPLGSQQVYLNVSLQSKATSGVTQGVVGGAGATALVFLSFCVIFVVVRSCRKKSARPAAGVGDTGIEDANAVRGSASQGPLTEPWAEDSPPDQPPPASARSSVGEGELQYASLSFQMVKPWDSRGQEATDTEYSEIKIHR

Trypanosoma cruzi = test: Trypanosoma cruzi phosphomannomutase and mannose-1-phosphate guanylyltransferase assay; format: functional; settings: 10 µM
[5] = target: T2, Arginase-2, mitochondrial (Homo sapiens) (UniProt P78540); test: in vitro enzyme assay to detect the production of urea directly proportional to the activity of Arginase II; format: functional; settings: 33.3 µM; further: in the data most compounds retested in dose-response had high values
T2 sequence (whole entry): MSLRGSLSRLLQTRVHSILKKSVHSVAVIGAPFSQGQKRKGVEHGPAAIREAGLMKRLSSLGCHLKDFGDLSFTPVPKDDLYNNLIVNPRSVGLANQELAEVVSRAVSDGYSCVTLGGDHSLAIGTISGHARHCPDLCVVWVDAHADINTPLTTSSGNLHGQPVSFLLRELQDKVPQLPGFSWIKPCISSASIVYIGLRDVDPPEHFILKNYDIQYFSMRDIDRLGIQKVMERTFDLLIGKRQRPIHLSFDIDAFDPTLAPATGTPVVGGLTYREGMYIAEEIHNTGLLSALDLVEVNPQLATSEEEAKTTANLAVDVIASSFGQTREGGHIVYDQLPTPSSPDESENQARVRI

[6] = target: T3, Proteasome subunit beta (Trypanosoma cruzi) (UniProt O96673); test: Trypanosoma cruzi proteasome chymotrypsin-like activity (TcProtChymo) assay.; further: in the data most compounds retested in dose-response had high values; format: functional; settings: 9.37 µM
T3 sequence (whole entry): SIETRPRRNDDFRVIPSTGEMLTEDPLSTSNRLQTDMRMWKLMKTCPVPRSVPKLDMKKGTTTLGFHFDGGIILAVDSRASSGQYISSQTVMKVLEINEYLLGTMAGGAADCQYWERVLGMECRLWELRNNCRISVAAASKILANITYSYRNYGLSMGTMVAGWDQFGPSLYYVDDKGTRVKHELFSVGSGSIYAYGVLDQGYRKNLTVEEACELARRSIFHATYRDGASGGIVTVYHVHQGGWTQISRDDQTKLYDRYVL

Homo sapiens = species: Homo sapiens; test: To identify inhibition of the IFN signalling (Jak-Stat) pathway via expression of an eGFP reporter gene under the control of an IFN-stimulated response element (ISRE) containing MxA promoter.; format: functional; settings: 30 µM
[7] = target: T4, Tyrosyl-tRNA synthetase, putative (Trypanosoma cruzi (strain CL Brener)) (UniProt Q4DSP6); test: Trypanosoma cruzi tyrosyl tRNA synthetase (TcYRS) _High Tyrosine SOP; format: functional; settings: 30 µM; further: in the data most compounds retested in dose-response had high values
T4 sequence (whole entry): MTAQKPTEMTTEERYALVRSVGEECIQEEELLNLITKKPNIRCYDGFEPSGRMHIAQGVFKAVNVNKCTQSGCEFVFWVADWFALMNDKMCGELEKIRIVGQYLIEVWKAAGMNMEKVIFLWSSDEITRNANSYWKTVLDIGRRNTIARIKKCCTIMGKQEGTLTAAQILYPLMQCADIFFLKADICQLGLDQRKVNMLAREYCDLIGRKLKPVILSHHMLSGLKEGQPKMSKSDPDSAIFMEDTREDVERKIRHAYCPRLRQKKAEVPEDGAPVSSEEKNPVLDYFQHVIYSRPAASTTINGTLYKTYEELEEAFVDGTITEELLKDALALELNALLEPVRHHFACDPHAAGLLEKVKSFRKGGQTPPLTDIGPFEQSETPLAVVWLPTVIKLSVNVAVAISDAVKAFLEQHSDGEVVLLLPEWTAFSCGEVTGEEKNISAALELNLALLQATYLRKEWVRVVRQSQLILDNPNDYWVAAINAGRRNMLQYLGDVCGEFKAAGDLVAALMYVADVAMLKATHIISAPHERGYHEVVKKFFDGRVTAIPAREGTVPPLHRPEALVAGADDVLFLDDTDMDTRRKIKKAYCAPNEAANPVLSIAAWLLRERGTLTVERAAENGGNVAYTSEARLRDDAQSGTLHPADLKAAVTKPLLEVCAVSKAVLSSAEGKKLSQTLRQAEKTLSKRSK

[8] = target: T4, Tyrosyl-tRNA synthetase, putative (Trypanosoma cruzi (strain CL Brener)); test: Trypanosoma cruzi tyrosyl tRNA synthetase (TcYRS) SOP; format: functional; settings: 30 µM
[9] = target: Chromo domain-containing protein 1 (Saccharomyces cerevisiae (strain ATCC 204508 / S288c) (Baker's yeast)) (UniProt P32657); test: ScCHD-1 Enzyme Inhibition Assay; format: functional; settings: 30 µM; further: in the data most compounds retested in dose-response had high values
Sequence of Chromo domain-containing protein 1 (Saccharomyces cerevisiae (strain ATCC 204508 / S288c) (Baker's yeast)) (P32657 whole entry, the tested form may be a part): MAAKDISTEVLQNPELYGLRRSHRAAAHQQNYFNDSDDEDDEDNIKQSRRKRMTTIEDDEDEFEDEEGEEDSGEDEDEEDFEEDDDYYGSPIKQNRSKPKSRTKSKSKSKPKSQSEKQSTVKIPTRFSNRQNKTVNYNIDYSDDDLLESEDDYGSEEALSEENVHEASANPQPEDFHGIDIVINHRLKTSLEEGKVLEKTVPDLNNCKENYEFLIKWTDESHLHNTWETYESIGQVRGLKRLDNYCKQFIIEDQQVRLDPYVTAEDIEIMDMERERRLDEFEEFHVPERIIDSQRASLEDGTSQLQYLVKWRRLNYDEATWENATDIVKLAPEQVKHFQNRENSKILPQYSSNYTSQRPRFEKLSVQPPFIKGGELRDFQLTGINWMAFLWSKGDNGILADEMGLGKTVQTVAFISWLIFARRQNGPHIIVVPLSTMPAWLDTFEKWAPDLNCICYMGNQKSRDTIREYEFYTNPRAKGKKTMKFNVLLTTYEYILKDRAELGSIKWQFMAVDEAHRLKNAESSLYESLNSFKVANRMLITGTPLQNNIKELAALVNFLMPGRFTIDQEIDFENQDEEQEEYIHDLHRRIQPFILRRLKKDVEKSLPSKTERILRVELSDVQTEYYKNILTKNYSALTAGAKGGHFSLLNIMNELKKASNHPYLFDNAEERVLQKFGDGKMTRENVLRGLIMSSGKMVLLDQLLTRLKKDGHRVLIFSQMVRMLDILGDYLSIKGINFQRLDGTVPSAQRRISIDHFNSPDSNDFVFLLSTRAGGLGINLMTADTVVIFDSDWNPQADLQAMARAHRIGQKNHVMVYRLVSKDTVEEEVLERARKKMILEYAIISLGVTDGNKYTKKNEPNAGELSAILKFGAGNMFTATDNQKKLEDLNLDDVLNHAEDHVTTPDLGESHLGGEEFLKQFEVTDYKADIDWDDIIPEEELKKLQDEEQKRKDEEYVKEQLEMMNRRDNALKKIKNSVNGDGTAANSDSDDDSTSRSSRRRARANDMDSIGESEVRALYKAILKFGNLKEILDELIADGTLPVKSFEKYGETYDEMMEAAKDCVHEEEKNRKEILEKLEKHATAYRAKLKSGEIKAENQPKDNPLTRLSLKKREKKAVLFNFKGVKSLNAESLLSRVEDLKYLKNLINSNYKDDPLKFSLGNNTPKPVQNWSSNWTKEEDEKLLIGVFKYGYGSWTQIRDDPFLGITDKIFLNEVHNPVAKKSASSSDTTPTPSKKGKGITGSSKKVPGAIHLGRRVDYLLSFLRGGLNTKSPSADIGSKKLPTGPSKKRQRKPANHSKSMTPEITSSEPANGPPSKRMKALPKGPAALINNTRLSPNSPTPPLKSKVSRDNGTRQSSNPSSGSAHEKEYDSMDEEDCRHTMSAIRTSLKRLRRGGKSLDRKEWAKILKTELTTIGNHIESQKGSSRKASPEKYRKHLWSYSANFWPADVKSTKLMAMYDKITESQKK

| Structure (SMILES) | Percent Effect [1] [%] | Percent Effect [2] [%] | Percent Effect [3] [%] | Percent Effect [4] [%] | Percent Effect (Trypanosoma cruzi) [%] | Percent Effect [5] [%] | Percent Effect [6] [%] | Percent Effect (Homo sapiens) [%] | Percent Effect [7] [%] | Percent Effect [8] [%] | Percent Effect [9] [%] |
| --- | --- | --- | --- | --- | --- | --- | --- | --- | --- | --- | --- |
| c1cnnc(N2CCCC2CNc2ncnc3ccccc23)c1 (stereo unspecified) | -3.22 | -3.8 | 9.15 | -3.44 | -4.41 | 4.09 | 9.61 | 36 | 25 | 27.9 | -16.5 |
| Cc1cc(F)ccc1S(=O)(=O)NCc1cccc(C(=O)N2CCCC2)c1 | -5.18 | 15.6 | 2.25 | 0.935 | 2.64 | -12 | 2.34 | 26.5 | 6.67 | 9.41 | -12.9 |
| O=C(CN1CCC(c2ccnn2CCO)CC1)NCc1cccs1 | -3.33 | 15.2 | -3.55 | -6.32 | 1.23 | 1.52 | 2.87 | -10.7 | 8.37 | 24.1 | -5.84 |
| CCc1nc(CN2CCN(c3ncnc4cc(F)ccc34)CC2)no1 | -8.93 | 0 | -0.509 | 2.81 | -3.44 | 0 | 9.65 | 75.3 | -3.23 | -6.17 | 1.03 |
| O=C1CN(Cc2nnc(-c3ccccc3Br)o2)CCN1 | -1.52 | 9.72 | 0.225 | -0.91 | 2.43 | 2.65 | 25.1 | -21.9 | 1.05 | 7.69 | -3.03 |
| Fc1ccc(CN2CCC(c3nccnc3-n3ccnc3)CC2)cc1 | -8.16 | 17.6 | 8.26 | 0.663 | 3.75 | -3.02 | 12.5 | 17.9 | 3.23 | 3.9 | -17.3 |
| Cc1nc(CN(C)C2CCN(Cc3ccc4c(c3)OCCO4)C2)no1 (stereo unspecified) | -7.11 | 13 | -0.861 | -3.18 | 5.39 | 1.9 | 2.83 | -7.46 | 5.71 | 11.8 | -17.4 |
| CCCS(=O)(=O)N1CCOCC2(CCN(c3ccccn3)C2)C1 (stereo unspecified) | -1.74 | 1.33 | -1.28 | 4.69 | -6.88 | 1.58 | 3.88 | 3.94 | -3.17 | 5.13 | -4.27 |
| CC(C)COCC(NC(=O)c1cccnc1)c1ccco1 (stereo unspecified) | -5.15 | 10.8 | -37.5 | 3.03 | 0.0943 | -4.01 | -0.54 | 16.3 | 9.36 | 11.1 | -5.14 |
| CCn1ccnc1-c1nc2cc(S(=O)(=O)N3CCCC3)ccc2n1C | -6.04 | 0 | 3.54 | 25.2 | 4.31 | 6.36 | 4.97 | 2.47 | 3.23 | 10 | 100 |
| COCc1cc(NCc2cc(F)ccc2F)n2nccc2n1 | -3.49 | -2.74 | -7.06 | 1.05 | -5.68 | 2.27 | 5.15 | 15.9 | 2.15 | 7.5 | -6.68 |
